Pf growth 48h: Primary qHTS for delayed death inhibitors of the malarial parasite plastid, 48 hour incubation; P. falciparum luciferase growth in erythrocytes, 48 h; Potency, µM (highest dose often 28.7 µM), inactives show at the highest dose activity change, negative = inhibition, actives largely listed as inhibitors; hit rate 5.9% among 310,000
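Here the parasites carry a stable luciferase gene and grow inside erythrocytes in Albumax-based RPMI medium with compound for one erythrocytic cycle. Activity is scored as loss of luminescent signal.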
Pf growth 96h: Primary qHTS for delayed death inhibitors of the malarial parasite plastid, 96 hour incubation. P. falciparum luciferase reporter growth, 96 h. Potency, µM (titrated, usually from 28.7 µM), for the others: at the top dose activity change, negative = inhibition, hits mostly inhibitors. hit rate 6.9% among 320,000. AID 504834, 2011
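Infected RBCs, 2% Hct / 0.05% parasitemia final; luciferase-reporter P. falciparum; cpd 96 h, 37 C, 5% CO2; luciferase detection reagent; luminescence.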
Vaccinia mCherry: qHTS for Stage-Specific Inhibitors of Vaccinia Orthopoxvirus: mCherry Reporter Primary qHTS. Vaccinia virus mCherry reporter infection, fluorescence. Potency, µM (titrated, usually from 36.5 µM), for the others: at the highest dose activity change, negative = inhibition, most hits filed as inhibitors. hit rate 0.63% among 310,000. AID 720579, 2013; calls by dose curve; tested in A549 cells; note: nearly all actives have a fitted effect of over 35% in size
AMA1-RON2 inh: qHTS for Inhibitors of AMA1-RON; Towards Development of Antimalarial Drug Lead: Primary Screen; AlphaScreen AMA1-biotinylated RON2 peptide binding; AID 720542, 2013; hit rate 0.2% among 360,000; Potency, µM (titrated, usually from 58.2 µM), for the others: top-dose activity change, negative = inhibition, hits mostly inhibitors;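 note: 0% = vehicle wells and -100% = peptide control; nearly all actives have a fitted effect of over 45% in size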
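AMA1 (3D7) with his tag at 25 nM final met compounds first, then biotinylated RON2 peptide at 25 nM; detection used donor plus acceptor beads, 10 µg/mL apiece, read by AlphaScreen after 30 min at room temperature.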
VACV Venus inh: qHTS for Stage-Specific Inhibitors of Vaccinia Orthopoxvirus: Venus Reporter Primary qHTS; Vaccinia virus Venus reporter expression, fluorescence; Potency, µM (series often up to 36.5 µM), for the others: at the highest dose activity change, negative = inhibition, most hits filed as inhibitors; hit rate 0.46% among 330,000; AID 720580, 2013; calls by dose curve; tested in A549 cells; note: nearly all actives have a fitted effect of over 30% in size
Starred values were filed as active, the others as inactive; [ ] = dose if it differs, or a comment. In the library only some 8.7% were active in any assay of this set; here they are far more common. Unless noted, calls come from the whole dose curve; as a rule, active = well fitted curve in the direction sought with a large enough effect; inconclusive = small, poorly fitted or top-dose-only effect, or another doubt; inactive = no such curve, though single readings can be large; an effect the other way counts as inactive or inconclusive. Unless noted, % is set by controls: 0 for no effect and ±100 for the full control effect; potency is the fitted concentration of half-maximal effect.

Screening Cc1cc(N2CCN(C)CC2)nc2ccc(NC(=S)N3CCCCCC3)cc12 returned Pf growth 48h inconclusive, Pf growth 96h 9% and AMA1-RON2 inh -6%.
COc1ccc(NC(=O)c2sc3nc[nH]c(=O)c3c2C)cc1OC was read as Vaccinia mCherry -1% and VACV Venus inh -10%.
Screening CNC(=O)CSc1nc2cc(S(=O)(=O)Nc3ccccc3OC)ccc2o1 returned Pf growth 48h 15%, Pf growth 96h -17%, Vaccinia mCherry 13µM*, AMA1-RON2 inh 41% and VACV Venus inh inconclusive.
For Cc1ccn2c(=O)c(C(=O)NC3CCCCC3C)c(O)nc2c1 (stereo not given) the results were Pf growth 48h 2.3µM*, Pf growth 96h inconclusive, Vaccinia mCherry -5%, AMA1-RON2 inh -22% and VACV Venus inh -8%.
COc1cc(/C=C/c2nnc3c4ccccc4ncn23)cc(OC)c1OC was read as Pf growth 48h 9.3µM*, Pf growth 96h inconclusive, Vaccinia mCherry -15%, AMA1-RON2 inh 5%[2.32 µM] and VACV Venus inh -30%.
CCC(C)[C@H]1CNCCN1CCc1cc(C(F)(F)F)cc(C(F)(F)F)c1 (stereo not given in full) was read as Pf growth 48h inconclusive, Pf growth 96h inconclusive, Vaccinia mCherry inconclusive, AMA1-RON2 inh 14% and VACV Venus inh 16µM*.
For CCc1ccc(NC(=S)/N=C(\N)Nc2nc(C)c3cc(CC)ccc3n2)cc1 the results were Pf growth 48h inconclusive, Pf growth 96h inconclusive, Vaccinia mCherry inconclusive, AMA1-RON2 inh 14% and VACV Venus inh inconclusive.
For CCOC(=O)c1ccccc1NC(=O)CSc1nc(=O)[nH]c2c1CCC2 the results were Vaccinia mCherry -2%[7.34 µM] and VACV Venus inh -8%[7.34 µM].
For C#CCSc1nnc(-c2ccc(C)cc2)o1 the results were Pf growth 48h inactive, Pf growth 96h 1.2µM*, Vaccinia mCherry 10µM*, AMA1-RON2 inh -9% and VACV Venus inh inconclusive.
For O=S(=O)(c1ccccc1)N1CCN(Cc2cc3c(cc2Br)OCCO3)CC1 the results were Pf growth 48h inconclusive, Pf growth 96h inconclusive, Vaccinia mCherry inactive, AMA1-RON2 inh -2%[11.6 µM] and VACV Venus inh -5%.
Cc1cc(=O)[nH]c2nc(N)ccc12 was read as Vaccinia mCherry -13% and VACV Venus inh -3%.
`Nc1c2c(nc3ccccc13)N(C1CCCCC1)CC2` gave Pf growth 48h 13µM*, Pf growth 96h 2%, Vaccinia mCherry inconclusive, AMA1-RON2 inh 25% and VACV Venus inh inconclusive.
Cc1cc(C)cc(Nc2cc(C)nc3ncnn23)c1 was read as Vaccinia mCherry -3%, AMA1-RON2 inh 4% and VACV Venus inh -11%.
Cc1cccc(CNC(=O)c2cnn(-c3nccc(-c4cccs4)n3)c2C(C)C)n1 was read as Vaccinia mCherry -23% and VACV Venus inh -13%.
Screening COc1cc(/C=N\Nc2nc3ccccc3[nH]2)cc(OC)c1OC returned Pf growth 48h 0.17µM*, Pf growth 96h inconclusive, Vaccinia mCherry -5%, AMA1-RON2 inh 0% and VACV Venus inh -27%.
`Cc1ccc(Nc2c([N+](=O)[O-])c(=O)n(C)c3ccccc23)cc1` gave Pf growth 48h -19%, Pf growth 96h 1.7µM*, Vaccinia mCherry -15%, AMA1-RON2 inh 0% and VACV Venus inh -5%.
COc1ccc(N2CCN(Cc3nc4c(c(=O)[nH]c(=O)n4C)n3Cc3ccccc3C)CC2)cc1 was read as Vaccinia mCherry -2% and VACV Venus inh 0%.
CCOC(=O)c1c(NC(=O)CSc2nnc(C)s2)sc2c1CCN(C)C2 was read as Pf growth 48h 6.6µM*, Pf growth 96h inconclusive, AMA1-RON2 inh -3% and VACV Venus inh 22%.
O=c1[nH]c(C2CCN(S(=O)(=O)c3ccc(S(=O)(=O)NC4CC4)cc3)CC2)nc2c1nnn2Cc1cccc(F)c1 was read as Pf growth 48h 9.3µM*, Pf growth 96h inconclusive, Vaccinia mCherry -17%, AMA1-RON2 inh 3% and VACV Venus inh 11%.
`COc1ccc(C(=O)N2CCC3(CC2)c2ccccc2[C@@H](NC(=O)c2ccccn2)[C@@H]3OC)c(O)c1` gave Vaccinia mCherry -19% and VACV Venus inh -2%.
Screening CNCC(=O)Nc1c(C)n[nH]c1C returned Pf growth 48h 17%, Pf growth 96h -9%, Vaccinia mCherry -9%, AMA1-RON2 inh 25% and VACV Venus inh -1%.
`COc1cccc(C2C3=C(N=c4s/c(=C\c5ccccc5O)c(=O)n42)c2ccccc2CC3)c1OC` (stereo not given) gave Pf growth 48h 1.9µM* and Pf growth 96h 2.9µM*.
`Cc1cccc(NC(=O)CSc2nnc(-c3cccs3)o2)c1` gave Vaccinia mCherry -13% and VACV Venus inh -5%.
For N#CCC(CNc1ncc(C(F)(F)F)cc1Cl)OC(=O)c1cccc([N+](=O)[O-])c1 (stereo not given) the results were Pf growth 48h 13µM*, Pf growth 96h 4.7µM*, Vaccinia mCherry inconclusive, AMA1-RON2 inh 13% and VACV Venus inh inconclusive.
`O=C(NC(=S)NC1CCS(=O)(=O)C1)c1ccccc1` (stereo not given) gave Pf growth 48h -2%, Pf growth 96h inconclusive and AMA1-RON2 inh 0%.
Screening CN(C)S(=O)(=O)N(CC(=O)NCCSCc1cccc(Cl)c1)c1ccccc1 returned Vaccinia mCherry -17% and VACV Venus inh 4%.
Screening Cc1ccc(NC(=O)Cn2cnc3sc(C(=O)O)c(C)c3c2=O)cc1Cl returned Vaccinia mCherry 7% and VACV Venus inh 20%.
Screening COc1ccc(-c2cccc3c2OC(CNC(=O)c2ccc4c(c2)OCO4)C3)nn1 (stereo not given) returned Vaccinia mCherry -5% and VACV Venus inh 4%.
`CCO[C@@H]1OC(C(=O)N2CCN(Cc3ccccc3)CC2)=C[C@H](c2ccc(Br)cc2)[C@H]1CCCO` gave Pf growth 48h inconclusive, Pf growth 96h 13µM*, Vaccinia mCherry -12%, AMA1-RON2 inh -20% and VACV Venus inh -23%.
For COc1cc2cnc(-c3ccccc3)c(-c3cccc(C(F)(F)F)c3)c2cc1OC the results were Pf growth 48h inconclusive, Pf growth 96h inconclusive, Vaccinia mCherry inconclusive, AMA1-RON2 inh -9% and VACV Venus inh -25%.
